Shiga inhibitor = blocks Shiga toxin action in Vero cells; Vero cells, Shiga toxin protein synthesis inhibition reporter; 9.2% of 290,000 active; AID 2315; inhibition, % at 38.7 µM; in the data active = inhibition mostly above about 28%, no sharp cut-off; inactive = mostly below about 43%; note: 0% is about no effect
NS1 inh = inhibitors of influenza NS1 protein function | 0.4% of 270,000 active | AID 2326 | Potency, µM (doses to about 46.1 µM), for the others: top-dose activity, positive = more growth; calls by dose curve; note: potency is the fitted concentration of half-maximal effect; actives are rising curves; nearly all actives have a fitted effect of over 50% in size
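Compounds were scored for reversing the slow growth caused by influenza A NS1 in S. cerevisiae, measured by optical density at 600 nm. Assay medium contained 2% galactose at pH 6.0; NS1-free yeast of the same strain were the positive control.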
Pf growth 48h = inhibits P. falciparum growth in the first generation, 48 h; P. falciparum luciferase growth in erythrocytes, 48 h; Potency, µM (highest dose often 28.7 µM), for the others: at the top dose activity change, negative = inhibition, most hits filed as inhibitors; 5.9% of 310,000 active; AID 504832; note: potency is the fitted concentration of half-maximal effect; % is set by controls: 0 for no effect and ±100 for the full control effect
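First compound was added to culture medium, then infected red cells at 0.1% parasitemia and 2% hematocrit (final). After incubation at 37 C under 5% CO2, luciferase detection reagent was dispensed and light output recorded.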
Pf growth 96h = P. falciparum growth inhibition at 96 hour, primary screen for plastid delayed-death inhibitors; P. falciparum luciferase reporter growth, 96 h; Potency, µM (top dose mostly 28.7 µM), inactives show at the highest dose activity change, negative = inhibition, most hits filed as inhibitors; 6.9% of 320,000 active; AID 504834; note: potency is the fitted concentration of half-maximal effect; % is set by controls: 0 for no effect and ±100 for the full control effect
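Readout is luminescence from an integrated firefly luciferase in P. falciparum. Red cells, 2% hematocrit and 0.05% parasitemia final, were cultured with compound through two parasite generations (96 hours) at 37 C, 5% CO2.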
Cycloheximide cs = affects cycloheximide protein synthesis inhibition readout, counter-screen; cell reporter, cycloheximide protein synthesis inhibition counterscreen; max response, %; 12% of 300,000 active; AID 2314; in the data active = max response mostly above about 13%, no sharp cut-off; inactive = mostly below about 14%; note: read at 38.3 µM for the half of the compounds with a filed dose; 0% is about no effect
Numbers without * were called inactive; [ ] = another dose, or the depositor's remark. Shown are actives, neighbours in structure and some others; about 21% of the full set was active somewhere. Unless noted, calls come from the whole dose curve; as a rule, active = well fitted inhibition curve with a large enough effect; inconclusive = small, poorly fitted or top-dose-only effect, or another doubt; inactive = no such curve, though single readings can be large or run the other way.

COc1cc2c(cc1OC)C(NC(=O)C(F)(F)F)C/C2=N\O (centres undefined) was read as Shiga inhibitor -15.0, Pf growth 48h 13.1µM*, Pf growth 96h 13.4% and Cycloheximide cs -8.5.
Cc1ccc(Oc2coc3cc(O)ccc3c2=O)cc1 was read as Shiga inhibitor 29.4, NS1 inh -7.3%, Pf growth 48h -10.9%[0.00184 µM], Pf growth 96h 2.4% and Cycloheximide cs 31.3*.
NC(=O)CSc1nnc(-c2cccc(S(=O)(=O)N3CCOCC3)c2)n1C1CCCCCC1 was read as Shiga inhibitor -15.3, NS1 inh -8.5%, Pf growth 96h inconclusive and Cycloheximide cs -4.5.
Screening O=C(CCN1C(=O)/C(=C\C=C\c2ccccc2)SC1=S)Nc1ccc(C(=O)O)cc1 returned Shiga inhibitor 29.0, NS1 inh 17.3%, Pf growth 48h -4.1%, Pf growth 96h -0.7% and Cycloheximide cs 14.9*.
Screening CC1(C)NC(=O)N(CC(=O)OCC(=O)NC(=O)c2ccccc2)C1=O returned Pf growth 48h 2.8% and Pf growth 96h 0.6%.
For CN1/C(=C/C(=O)c2cccs2)Sc2ccccc21 the results were Shiga inhibitor 47.7, NS1 inh -169.7%, Pf growth 96h -62.6% and Cycloheximide cs 43.5*.
Screening CN1/C(=C\C(=O)C[n+]2cccc(Br)c2)C(C)(C)c2ccccc21 returned Shiga inhibitor 10.4, NS1 inh 0.2%, Pf growth 48h 2.33µM*, Pf growth 96h 14.7µM* and Cycloheximide cs 1.1.
For O=C(COc1ccccc1Cl)Nc1ccc(C(=O)O)cc1NC(=O)COc1ccccc1Cl the results were Shiga inhibitor 16.1, NS1 inh 12.0%, Pf growth 48h 1.4%, Pf growth 96h 6.57µM* and Cycloheximide cs 9.5.
Screening CCOc1ccc(-c2nnc(NC(=O)Cc3cc(OC)c(OC)c(OC)c3)o2)cc1 returned Shiga inhibitor 72.9*, NS1 inh -3.8%, Pf growth 48h -4.6%, Pf growth 96h 10.3% and Cycloheximide cs 17.9*.
For COc1ccc(-n2cccc2C=O)cc1OC the results were Shiga inhibitor 25.1, NS1 inh 3.0%, Pf growth 48h 28.4%, Pf growth 96h 13.8% and Cycloheximide cs -2.9.
Screening Brc1ccc(CN2C3=NCCCN3c3ccccc32)cc1 returned Shiga inhibitor -12.5, NS1 inh -7.3%, Pf growth 48h 11.7µM*, Pf growth 96h 130.6% and Cycloheximide cs -6.8.
For Cc1ccccc1Cn1c(-c2ccc(=O)[nH]c2)nc2ccccc21 the results were Shiga inhibitor -4.8, NS1 inh 11.5%, Pf growth 48h 11.7µM*, Pf growth 96h 7.38µM* and Cycloheximide cs -5.8.
Cc1ccc(NC(=O)CCc2nnc3ccc(N4CCC5(CC4)OCCO5)nn23)nc1 was read as Shiga inhibitor -10.4, NS1 inh 9.0%, Pf growth 48h inconclusive, Pf growth 96h inconclusive and Cycloheximide cs 0.2.
Screening CN1/C(=C\C(=O)c2cccs2)Sc2ccccc21 returned Shiga inhibitor 89.7*, NS1 inh -52.5%, Pf growth 48h 87.5%, Pf growth 96h -17.2% and Cycloheximide cs 39.4*.
Screening COc1cccc(CN2CCN(c3cccc(C(F)(F)F)c3)CC2)c1OC returned Shiga inhibitor 8.0, NS1 inh -18.1%, Pf growth 48h -29.0% and Cycloheximide cs -2.4.
COc1ccc(S(=O)(=O)Nc2ccccc2C(=O)NCc2cccnc2)cc1 was read as Shiga inhibitor -6.1, NS1 inh 5.0%, Pf growth 48h 17.8%, Pf growth 96h -23.6% and Cycloheximide cs -7.0.
COc1ccc(N(CC(=O)N/N=C/c2cccnc2)S(=O)(=O)c2ccc(C)cc2)cc1OC was read as Shiga inhibitor 15.4, NS1 inh -8.9%, Pf growth 48h -9.6%, Pf growth 96h inconclusive and Cycloheximide cs 12.6.
`CCOC(=O)C1=C(N)OC2=C(C(=O)CCC2)C12C(=O)N1c3c(ccc(C)c32)C(C)=CC1(C)C` (centres undefined) gave Shiga inhibitor -6.6, NS1 inh -32.4%, Pf growth 48h inconclusive, Pf growth 96h 11.7µM* and Cycloheximide cs -1.1.
`COc1ccc(-n2nc3c(c2NC(=O)CCl)CSC3)cc1` gave Shiga inhibitor 13.1, NS1 inh -8.2%, Pf growth 48h 0.738µM*, Pf growth 96h inconclusive and Cycloheximide cs 11.7.
For COc1ccc2[nH]c3c(=O)n(/N=C/c4ccc(OC)c(CN5CCCC5)c4)c(C)nc3c2c1 the results were Shiga inhibitor -5.5, NS1 inh 8.2%, Pf growth 48h inconclusive, Pf growth 96h inconclusive and Cycloheximide cs -2.6.
COc1cc(-c2noc(-c3cccc(Cl)c3)n2)cc(OC)c1OC was read as Shiga inhibitor -8.6, NS1 inh -0.5%, Pf growth 48h 27.1%, Pf growth 96h 14.7µM* and Cycloheximide cs -0.5.
Screening COc1ccc(C(=O)CSc2ncnc3nc[nH]c23)cc1 returned Shiga inhibitor 14.2, NS1 inh 4.8%, Pf growth 48h -1.2%, Pf growth 96h 13.3% and Cycloheximide cs 3.0.
CC(C)NC(=O)CCCOc1ccc(Cl)cc1Cl was read as Shiga inhibitor 33.9, NS1 inh -50.1%, Pf growth 96h 10.4µM* and Cycloheximide cs 34.0*.
For O=C(CNCCc1ccccc1)Nc1ccc(C(=O)N2CCCCC2)cc1 the results were Shiga inhibitor 72.9, NS1 inh -7.4%, Pf growth 48h -18.3%, Pf growth 96h 21.9% and Cycloheximide cs 27.9*.
`CCCNC(=S)Nc1cccc(C(F)(F)F)c1` gave Shiga inhibitor -6.7, NS1 inh -5.8%, Pf growth 48h 2.5%, Pf growth 96h 21.6% and Cycloheximide cs -0.4.
`CC(=O)[C@@H]1[C@@H](C(=O)c2ccc(F)cc2)[C@]2(C(=O)Nc3ccccc32)[C@H]2C=Cc3cc(F)ccc3N12` gave Shiga inhibitor 2.3, NS1 inh 13.7%, Pf growth 48h inconclusive, Pf growth 96h inconclusive and Cycloheximide cs 1.1.
`O=C(NCc1ccccn1)C1CCCN(S(=O)(=O)c2ccccc2)C1` (centres undefined) gave Shiga inhibitor -8.0, NS1 inh -0.3%, Pf growth 48h 4.6% and Cycloheximide cs -2.8.
Screening CCOc1ccc(N2C(=O)CC(NCC#N)C2=O)cc1 (centres undefined) returned Shiga inhibitor 4.2, NS1 inh -65.5%, Pf growth 48h inconclusive, Pf growth 96h -18.1% and Cycloheximide cs -2.6.
c1ccc2c(c1)sc1ccccc12 was read as Pf growth 48h 9.3% and Pf growth 96h 0.8%.
`CCOc1ccccc1N1C(=O)CC(=O)NC1=O` gave Shiga inhibitor -9.1, NS1 inh 6.9%, Pf growth 48h 23.0%, Pf growth 96h 23.8% and Cycloheximide cs -3.1.

Bioassay records (PubChem BioAssay)
